SRC2 inh – human SRC2 (NCOA2) inhibition | 0.17% of 370,000 active | AID 651957 | inhibition, % at 9 µM | HEK293 GAL4-SRC2 luciferase reporter, luminescence;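 active means inhibition above the mean inhibition of all tested compounds plus 3 SD, set per campaign, cut at about 52% in these data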;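 further: 0% = DMSO treated cells and 100% = cells given Gossypol at 36 µM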
COUP-TFII inh – inhibitors of human COUP-TFII (NR2F2) | P24468 | HEK293T NGFI-A luciferase reporter, luminescence | inhibition, % at 8.6 µM | 0.7% of 370,000 active | AID 686940;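 active means inhibition above a per-plate cutoff, mean inhibition of test wells between control levels plus 3 SD, cut at about 38% in these data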;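 further: cells cotransfected with COUP-TFII expression vector driving the NGFI-A reporter; 0% = median of COUP-TF2 test wells and 100% = reporter-only cells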
Target sequence (P24468 whole entry, looked up): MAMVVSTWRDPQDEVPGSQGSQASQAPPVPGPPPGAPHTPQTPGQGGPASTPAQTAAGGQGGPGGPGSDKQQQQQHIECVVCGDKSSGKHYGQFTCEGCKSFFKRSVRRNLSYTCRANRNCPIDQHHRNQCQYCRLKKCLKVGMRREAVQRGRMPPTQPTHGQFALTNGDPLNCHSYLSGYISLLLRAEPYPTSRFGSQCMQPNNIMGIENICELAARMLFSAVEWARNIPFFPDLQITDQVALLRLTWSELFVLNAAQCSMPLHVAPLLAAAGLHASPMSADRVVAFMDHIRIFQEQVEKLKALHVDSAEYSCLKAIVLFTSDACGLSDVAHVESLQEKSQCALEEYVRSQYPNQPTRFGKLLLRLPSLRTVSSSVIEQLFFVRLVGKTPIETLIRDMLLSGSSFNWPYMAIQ
GalR3 antagonist – human GalR3 antagonism; O60755; HEK293 GalR3-CNG cAMP membrane potential fluorescence; galR3 body fused to GalR1 C-terminus; inhibition, % at 3 µM; 0.44% of 360,000 active; AID 651719;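 active means inhibition above the screen-wide average plus 3 SD, cut at about 13% in these data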;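 further: forskolin and galanin both at EC90 stimulate the cells; cAMP rise reported by CNG channel membrane potential dye signal; 0% = forskolin plus galanin with DMSO and 100% = forskolin alone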
LRH-1 inv ag – NR5A2 inverse agonism in reporter assay; inhibition, % at 3.6 µM; O00482; HEK293T StAR-luciferase reporter, LRH-1 transfected, 24 h; 0.13% of 360,000 active;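 active means inhibition above the mean inhibition of all tested compounds plus 3 SD, cut at about 73% in these data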;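 further: 0% = DMSO wells and 100% = reporter-only cells lacking LRH-1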
NCOA3 inh – human NCOA3 inhibition; 0.17% of 360,000 active; AID 588352; HEK293 GAL4-SRC3 luciferase reporter, luminescence; inhibition, % at 3.6 µM;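 active means inhibition above a per-campaign cutoff, the mean of all compounds plus 3 SD, cut at about 60% in these data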;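 further: 0% = DMSO-treated cells and 100% = gossypol-treated cells at 36 µM; higher means less SRC3-driven luciferase light from the GAL4 reporter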
NCOA1 inh – inhibits human SRC1 coactivator. Q15788. HEK293 GAL4-SRC1 luciferase reporter, luminescence. inhibition, % at 3.6 µM. 0.12% of 360,000 active. AID 588354;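 active means inhibition above the campaign mean plus 3 SD, with each screening campaign given its own cutoff, cut at about 60% in these data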;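 further: 0% = DMSO treated cells and 100% = gossypol at 36 µM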
GalR3 antag conf – confirmation of human galanin receptor 3 antagonists; shares compounds with GalR3 antagonist; inhibition, % at 3 µM; HEK293 GalR3 CNG cAMP biosensor, membrane potential fluorescence; galR3 fused to GalR1 carboxy tail; challenged with forskolin and galanin at EC90; 59% of 1,600 active; AID 652245;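 active means inhibition above the primary screen's cutoff, the mean inhibition of all screened compounds plus 3 SD, cut at about 13% in these data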;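 further: 0% = forskolin plus galanin and 100% = forskolin alone with DMSO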
CNG parental – acts as nonspecific agonist in parental HEK-CNG cells; shares compounds with GalR3 antagonist; HEK293-CNG parental cells, cAMP membrane potential fluorescence; normalised: DMSO wells 0%, forskolin wells 100%; activation, % at 3 µM; 10% of 1,600 active; in the data active means activation above about 1.3%
* marks the source's active call; other numbers are inactive results; x = not tested or not shown. Only some compounds are listed: those with a hit (about 1.1% of all), similar ones and a draw of the others.

SMILES	SRC2 inh	COUP-TFII inh	GalR3 antagonist	LRH-1 inv ag	NCOA3 inh	NCOA1 inh	GalR3 antag conf	CNG parental
CCN(CC)S(=O)(=O)c1ccc(C(=O)NCCN(C)C)cc1	0	6	20*	11	7	-38	4	0
CC(c1ccccc1)C1CC(=O)N(c2ccc(C(=O)O)cc2)C1=O (stereo not drawn)	21	-13	-1	-7	7	-2	x	x
O=C(NS(=O)(=O)N1CCCC1)C1=C(N2CCCC2)COC1=O	11	-83	x	-16	2	-12	0	0
Cc1nn(Cc2ccc([N+](=O)[O-])cc2)c(=O)n1-c1ccc(F)cc1	8	-2	-1	-5	15	-2	x	x
CCOC(=O)/C=C1/N(C)c2ccccc2C1(C)C	9	2	-7	-6	12	16	x	x
c1ccc(-c2noc(CN3CCc4sccc4C3)n2)cc1	-68	-10	-4	-7	-11	-19	x	x
Cc1ccnc(N2C(=O)c3cccc4c([N+](=O)[O-])ccc(c34)C2=O)c1	-83	-13	10	17	4	-22	x	x
O=C(Nc1ccc(Cl)cc1)c1csc(COCCO)n1	-5	4	-4	-54	-61	-34	x	x
Cn1c2ccc(Br)cc2c2nnc(SCC(=O)O)nc21	-22	-6	0	18	-9	-11	x	x
CSc1ccccc1NC(=O)c1cnc2scc(C)n2c1=O	-43	-99	23*	-1	-50	-44	5	0
CCOc1ccc(Br)cc1S(=O)(=O)N1CCC(C(N)=O)CC1	2	2	18*	-3	2	-4	-2	0
CC(C)OC(=O)c1cccc(C(=O)Nc2cccc(NC(=O)c3cccc(C(=O)OC(C)C)n3)n2)n1	-1	-1	-2	4	11	-4	x	x
COc1ccc(/C=c2\s/c(=C/C(=O)c3ccc(C)cc3)[nH]c2=O)c(OC)c1	2	14	-3	-2	7	-12	x	x
COc1cc2c(cc1OC)C(c1ccc(C)cc1)NC(=O)C2 (stereo not drawn)	-17	-13	14*	10	0	-12	3	0
COc1ccc(N2C(=O)c3ccccc3NC2c2ccc(OC)c(Cn3cc([N+](=O)[O-])cn3)c2)cc1 (stereo not drawn)	-63	-20	59*	-109	-63	-65	24*	0
O=C(NC1CCCCC1)c1ccc(S(=O)(=O)NCc2ccco2)cc1	-30	6	-2	13	12	-5	x	x
COc1cc(C(=O)NC2CCCCN(Cc3cccc(C(F)(F)F)c3)C2=O)cc(OC)c1OC (stereo not drawn)	8	26	x	x	x	x	x	x
CC(C)c1c(O)c2c(n(-c3ccccc3)c1=O)CCCC2	-2	9	x	9	13	-16	3	1.9*
CCOc1cc(/C=N/NC(N)=S)cc(Br)c1OCc1ccccc1C	x	x	x	31	21	-6	x	x
COc1ccc(CNc2nn3c(-c4cccc(C(=O)N(C)C)c4)cnc3s2)cc1	23	19	-6	0	49	39	x	x
COc1ccc(-c2cc([C@H]3[C@@H]4C=CCC[C@@]4(C)C(=O)N3Cc3ccccc3)ccc2F)cc1OC	-14	14	20*	14	9	3	12	1
O=c1oc2ccccc2c2c1C(c1ccc(Cl)cc1)Nc1ccc3ccccc3c1-2 (stereo not drawn)	-1	-10	15*	7	-2	3	-2	0
Cc1ncc(C)c2c([N+](=O)[O-])cccc12	-15	0	-4	8	18	11	x	x
CC1(CSc2ccccc2)CC(=O)N1 (stereo not drawn)	-22	-32	21*	22	-22	0	29*	0
Cc1cccc(C)c1NC(=O)COn1nnc2ccc(C(F)(F)F)cc21	-2	-8	-2	-35	2	11	x	x
SMILES	SRC2 inh	COUP-TFII inh	GalR3 antagonist	LRH-1 inv ag	NCOA3 inh	NCOA1 inh	GalR3 antag conf	CNG parental
c1cc2c(cc1CN1CCN(C3CCCCCC3)CC1)OCO2	8	-20	-11	-10	3	-21	x	x
CC(=O)c1cccc(CN2CCN(CC=C(C)C)C(CCO)C2)c1 (stereo not drawn)	16	-24	16*	12	7	-4	1	0
Nc1cc(=O)[nH]c(SCC(=O)NCC2CCCO2)n1 (stereo not drawn)	-4	-9	13*	-17	2	-9	-4	0
Cc1nnc(SCC(=O)Nc2nsc(-c3ccc(C(C)(C)C)cc3)n2)s1	-33	-47	0	-162	-116	-95	x	x
COc1cc(C(=O)N/N=C/C2CC=CCC2)cc(OC)c1OC (stereo not drawn)	-2	-76	13*	21	12	-1	1	0
CCS(=O)(=O)c1ccc(O)c(NC(=O)/C=C/c2ccccc2)c1	-30	-34	13*	-74	-40	-41	0	0
COC(=O)CCCN=C1SCCN1Cc1ccccc1	21	-24	15*	-2	-23	-71	8	0
O=C1N=c2ccccc2=C1c1c(O)[nH]c2c(C(F)(F)F)cccc12	-29	3	-2	14	-1	-14	x	x
Clc1cc2cccnc2c2ncccc12	20	16	-7	-6	11	-3	x	x
CCN(CC)C(=O)c1ccc(/C=C/c2c[nH]c3ccccc23)[n+](C)c1	22	-15	-2	-3	-1	9	x	x
COc1ccc(-c2ccc(-c3cc(=O)oc4c(C(C)C)ccc(C)c34)cc2)cc1	-17	-48	23*	2	6	3	13*	0
O=C(CSc1ncc(C(F)(F)F)cc1Cl)NCC1CCCO1 (stereo not drawn)	-10	-23	13*	12	8	4	2	1
O=C1NC(=O)C(CSc2ccccc2)(c2ccccc2)N1 (stereo not drawn)	-29	-10	-6	-12	-54	-2	x	x
O=C(NCC(F)(F)F)c1ccc2sc([C@@H]3O[C@H](CO)[C@H](O)[C@H](O)[C@H]3O)nc2c1	-20	-61	40*	5	3	1	0	0
Cc1noc(C)c1C(=O)Nc1nc2ccc(Cl)cc2s1	-35	-30	-3	-87	-46	-41	x	x
O=C(NCCN1C(=O)S/C(=C\c2ccc(OC(F)F)cc2)C1=O)C1=COCCO1	x	x	x	-11	-9	-19	x	x
CCCCC(=O)N/N=C/c1ccc(N2CCOCC2)c([N+](=O)[O-])c1	-29	-10	14*	13	3	-3	11	0
COc1cc(/C=N/NC(N)=O)ccc1OCC(=O)Nc1ccc(C)c(C)c1	-8	-25	24*	13	6	-15	32*	-1

Source: PubChem
